Shown are actives, neighbours in structure and some others; about 2.9% of the full set was active somewhere.
GDH-TPI counter-1 = GDH-TPI coupling enzyme inhibitors, primary screen, artefact control for M. tuberculosis FBA inhibitor project, biochemical, absorbance, full deck; hit rate 1.2% among 360,000; inhibition, % at 4.8 µM; GDH-TPI coupled enzyme counterscreen, NADH absorbance; in the data active = inhibition above about 30%;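 also: 0% = DMSO wells and 100% = wells lacking the enzyme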
Mtb hypoxia inh = PubChem AID 1159583. M. tuberculosis hypoxia-regulated fluorescent reporter, fluorescence. fluorescence inhibition, % (concentration not given with the values). hit rate 0.1% among 300,000; in the data active = fluorescence inhibition mostly above about 23%, no sharp cut-off; inactive = mostly below about 17%
FBA Mtb inh = Mtb FBA enzyme inhibitors, primary screen, biochemical, fluorescence, strain H37Rv. Fructose-bisphosphate aldolase (Mycobacterium tuberculosis (strain ATCC 25618 / H37Rv)), …. purified M. tuberculosis FBA, fluorescence read-out. inhibition, % at 1 µM. hit rate 2.3% among 360,000;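 also: 0% = vehicle and 100% = reference inhibitor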
Target sequence (P9WQA3 whole entry, looked up): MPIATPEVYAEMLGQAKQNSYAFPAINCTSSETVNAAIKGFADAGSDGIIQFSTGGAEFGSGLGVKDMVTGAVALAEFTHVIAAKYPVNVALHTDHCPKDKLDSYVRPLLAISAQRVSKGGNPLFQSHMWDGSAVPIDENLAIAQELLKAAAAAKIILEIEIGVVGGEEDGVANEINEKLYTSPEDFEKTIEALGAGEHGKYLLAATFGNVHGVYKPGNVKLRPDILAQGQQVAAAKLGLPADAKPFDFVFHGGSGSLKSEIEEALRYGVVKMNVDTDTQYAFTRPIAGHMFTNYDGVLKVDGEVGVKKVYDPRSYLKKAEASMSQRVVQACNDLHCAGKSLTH
BioA inh = M. tuberculosis BioA enzyme inhibitors, primary screen, biochemical, plate reader, single point, HTS; purified M. tuberculosis BioA enzyme; inhibition, % at 9.99 µM; hit rate 0.096% among 360,000; AID 602481, 2012; in the data active = inhibition above about 40%
FadD28 FP inh = inhibitors of FadD28 bisubstrate probe binding, primary screen, biochemical, fluorescence polarization, single point; Mycobacterium tuberculosis FadD28 fatty-acid-AMP ligase; AID 588549, 2011; hit rate 0.22% among 360,000; inhibition, % at 12.5 µM; in the data active = inhibition above about 8.5%, passing the limit was not always enough
Mtb FBA inh conf = M. tuberculosis aldolase blockers, biochemical, fluorescence, strain H37Rv, confirmation; shares compounds with FBA Mtb inh; purified M. tuberculosis FBA, fluorescence read-out; inhibition, % at 1 µM; hit rate 78% among 5,600; AID 651616, 2012;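 also: 0% = vehicle wells and 100% = reference inhibitor wells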
GDH-TPI counter-2 = GDH-TPI coupling enzyme inhibitors, artefact control for M. tuberculosis FBA inhibitor project, biochemical, fluorescence, high throughput | shares compounds with FBA Mtb inh | GDH-TPI coupled enzyme counterscreen | inhibition, % at 1 µM | hit rate 81% among 5,600 | AID 652141, 2013; in the data active = inhibition above about 10%
* hit, by the source's call; . = not tested or not shown; + = active, no number. Rule as the data show it, unless noted: active = inhibition above about 27%; inactive = the rest.

SMILES	GDH-TPI counter-1	Mtb hypoxia inh	FBA Mtb inh	BioA inh	FadD28 FP inh	Mtb FBA inh conf	GDH-TPI counter-2
COc1ccc(-c2ccc(/C=N/NC(=O)Cc3nnc(N)s3)o2)cc1Cl	38*	.	29*	-1	-6	54*	30*
CCC(=O)c1c[nH]c(C(=O)NCc2cccc(C(F)(F)F)c2)c1	5	-11	79*	-4	-1	+	+
CC(=O)Nc1ccc(-c2cc(C(=O)O)c3cc4ccccc4cc3n2)cc1	3	.	24	-1	-1	.	.
COc1ccc(CCNC(=O)c2cc3c(=O)n4cccc(C)c4nc3n(CC3CCCO3)c2=N)cc1 (stereo not given)	5	-2	20	1	-6	.	.
CCCC#Cc1cnc2c(c1)C(=O)N([C@H](C)CO)C[C@@H](C)[C@@H](CN(C)Cc1ccncc1)O2	.	.	.	0	.	.	.
COc1ccc(-c2cn3cc(C(=O)NN)ccc3n2)cc1	4	1	42*	.	-7	89*	78*
Cc1ccc(NC(=O)C2=CC=CN3CCS(=O)(=O)N=C23)cc1	8	10	2	0	-5	.	.
C[C@@H]1CN([C@@H](C)CO)C(=O)c2cc(NS(=O)(=O)c3ccc(Cl)cc3)ccc2O[C@@H]1CN(C)C(=O)Nc1ccccc1	.	.	.	-5	.	.	.
Cc1cc(Nc2ccc(Cl)cc2)n2ncnc2n1	5	-1	5	0	-2	.	.
Cc1ccc(S(=O)(=O)NNc2c3ccccc3nc3ccc(Cl)cc23)cc1	10	.	91*	-1	-1	42*	28*
O=C(Cc1ccc([N+](=O)[O-])cc1)Nc1ccc2c(c1)C(=O)NC2=O	8	10	12	.	0	.	.
CCCNC(=O)Nc1ccc2c(c1)OC[C@H](C)N(C(=O)C1CCOCC1)C[C@H](C)[C@@H](OC)CN(C)C2=O	.	.	.	1	.	.	.
CCCCn1c(NC(=O)c2ccc(Br)o2)c(S(=O)(=O)c2ccccc2)c2nc3ccccc3nc21	21	-2	59*	1	2	6	-4
COc1ccc(-c2ccc3nnc(SCC(=O)NCC4CCCO4)n3n2)cc1 (stereo not given)	11	4	34*	1	0	172*	120*
Cc1c(Cc2ccccc2)c(=O)oc2cc(OC(=O)c3ccccc3)ccc12	6	.	5	0	-3	.	.
OCc1ccc(-c2nn(Cc3ccccc3)c3ccccc23)o1	18	7	58*	3	-3	82*	67*
Nc1c(C(=O)NCCCc2ccccc2)c2nc3ccccc3nc2n1Cc1cccs1	0	-6	5	1	-11	.	.
Cc1cc(=O)oc(C)c1C(=O)NCC(C)C	7	2	2	-1	-1	.	.
CCCCn1c(-c2cccnc2)nc2cc3[nH]c(=O)c(C(C)C)nc3cc21	31*	17	64*	0	0	+	170*
O=C(CCN1C(=O)C2C3C=CC(C3)C2C1=O)NC1CCCCC1 (stereo not given)	10	.	8	-2	-2	.	.
C=C(C)COc1ccc2c(CC)cc(=O)oc2c1	1	9	40*	.	-5	85*	69*
CCOC(=O)c1ccc(NC(=O)CC2S/C(=N/N=C3/NC(=O)CS3)NC2=O)cc1 (stereo not given)	7	10	0	.	1	.	.
c1cc(-c2ccsc2)n2ccnc2c1	5	.	56*	1	-2	172*	137*
Nc1nc(N2CCOCC2)nc2ccccc12	23	16	75*	0	0	-5	-7
CC1(C)OC(=O)C(=CNc2ccccc2F)C(=O)O1	12	7	0	-2	-3	.	.
SMILES	GDH-TPI counter-1	Mtb hypoxia inh	FBA Mtb inh	BioA inh	FadD28 FP inh	Mtb FBA inh conf	GDH-TPI counter-2
CC(=O)Nc1cncc(-c2cccc(C(=O)N(C)C)c2)n1	12	.	3	0	-1	.	.
CS(=O)(=O)Nc1ccc2c(c1)[C@H]1C[C@@H](CC(=O)NCc3ccncc3)O[C@H](CO)[C@H]1O2	.	.	.	2	.	.	.
CCOc1cc(C=NNC(=O)c2cc3c(ccc4ccccc43)o2)ccc1O	.	-6	.	.	.	.	.
CCOC(=O)C1CCCN(C(=O)C2COc3ccccc3O2)C1 (stereo not given)	4	6	2	1	-2	.	.
O=C(CN1C(=O)NC2(CCCCCCC2)C1=O)N1CCN(C(=O)c2ccco2)CC1	0	.	42*	-1	-2	+	161*
Nc1nc(-c2ccc(Cl)cc2)cc(C(F)(F)F)n1	-5	2	3	1	-4	.	.
CCCn1nc2cc(C(=O)NCCc3cccs3)ccc2c1OCC	19	7	55*	-2	0	-6	-6
CCC(=O)N(C)C[C@@H]1Oc2cc(/C=C/c3ccccc3)ccc2S(=O)(=O)N([C@H](C)CO)C[C@@H]1C	.	.	.	0	.	.	.
COC(=O)C1=CC(C(=O)OC)C2C3=C(C(=O)[C@]2(CC(C)C)NC(=O)c2ccccc2)C(C)n2c(=O)n(-c4ccccc4)c(=O)n2C3C1 (stereo not given in full)	.	10	.	.	.	.	.
CC(=O)Nc1ccc(NC(=O)C(C)OC(=O)c2ccc(S(=O)(=O)N3CCCCC3)cc2)cc1 (stereo not given)	8	17	1	-2	-3	.	.
COC(=O)c1cc2ccc(OC)cc2c2cc(OC)c(OC)cc12	25	0	62*	-3	1	-5	-6
COc1ccc2cc(C(=O)C3CCCN(Cc4cnc(C)s4)C3)ccc2c1 (stereo not given)	9	9	41*	.	-4	+	+
COc1ccc(OCC(=O)NCc2cccnc2)cc1	7	.	-5	-4	-2	.	.
CCOc1ccc(/C=N/n2cc(-c3ccccc3)[nH]c2=S)cc1	29	.	67*	-1	2	89*	80*

Assay outcomes as filed in PubChem.
